# Assay results as given in PubChem BioAssay (Tox21).
# Unmarked numbers belong to inactive results. Inconclusive results are not listed. A call without a number means that no potency is given here. The source made the active and inactive calls. Unless noted, the call rests on the fitted dose curve; in most records, active means well fitted curve in the direction sought with a large enough effect in the repeat runs; inconclusive means weak or mixed curves; inactive means no such curve, though single readings can be large; an effect the other way counts as inactive or inconclusive.
# How the values were obtained:
# [1] = target: Thyrotropin receptor (Homo sapiens) (UniProt P16473); experiment: qHTS assay to identify small molecule antagonists of the thyroid stimulating hormone receptor (TSHR) signaling pathway (AID 1259385; calls by dose curve; further: nearly all actives have a fitted effect of over 20% in size)
# Chain of Thyrotropin receptor (Homo sapiens) (P16473 whole entry, looked up): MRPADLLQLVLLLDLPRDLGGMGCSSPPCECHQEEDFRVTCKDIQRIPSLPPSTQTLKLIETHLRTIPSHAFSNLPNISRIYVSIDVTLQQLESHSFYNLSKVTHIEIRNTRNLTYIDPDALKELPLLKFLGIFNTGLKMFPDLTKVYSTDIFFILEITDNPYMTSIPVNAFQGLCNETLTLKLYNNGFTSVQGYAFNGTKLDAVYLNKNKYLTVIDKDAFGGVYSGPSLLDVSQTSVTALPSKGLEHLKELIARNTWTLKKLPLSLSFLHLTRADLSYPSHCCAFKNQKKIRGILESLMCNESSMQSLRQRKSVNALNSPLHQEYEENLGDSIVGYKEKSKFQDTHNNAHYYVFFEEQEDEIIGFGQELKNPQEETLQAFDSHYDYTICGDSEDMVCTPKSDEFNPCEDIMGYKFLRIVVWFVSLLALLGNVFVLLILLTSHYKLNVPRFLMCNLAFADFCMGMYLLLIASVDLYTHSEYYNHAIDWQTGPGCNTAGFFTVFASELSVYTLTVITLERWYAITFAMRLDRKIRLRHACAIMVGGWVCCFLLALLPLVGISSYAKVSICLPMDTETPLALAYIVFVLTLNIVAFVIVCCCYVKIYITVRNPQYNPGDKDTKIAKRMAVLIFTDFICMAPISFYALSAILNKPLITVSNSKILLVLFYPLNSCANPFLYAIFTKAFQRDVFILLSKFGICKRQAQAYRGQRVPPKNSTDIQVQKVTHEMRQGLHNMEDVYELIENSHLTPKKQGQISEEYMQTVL
# Method in brief: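 Antagonist mode: compound-treated TSHR-expressing HEK293 cells were stimulated with 1.5 ng/mL TSH (final) in presence of Ro20-1724 for 30 min at RT. HTRF cAMP detection after 1 h; each compound tested at 15 concentrations, triplicate.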
# [2] = qHTS assay to identify small molecule agonists of the estrogen receptor alpha (ER-alpha) signaling pathway in the presence of an antagonist - cell viability counter screen (AID 1259386);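 further: series mostly up to about 92 µM; cells exposed to compounds for 22 h at 37 °C before the viability read; nearly all actives have a fitted effect of over 30% in size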
# Method in brief: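 Using estrogen-depleted VM7Luc4E2 cells, the 15-concentration compound series was applied together with 10.0nM ICI-182,780 and incubated 22hr at 37C/5% CO2. Cell viability was then scored by CellTiter-Fluor.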
# [3] = target: Progesterone receptor (Homo sapiens) (UniProt P06401); experiment: qHTS assay to identify small molecule agonists of the progesterone receptor (PR) signaling pathway (AID 1346784; calls by dose curve; further: nearly all actives have a fitted effect of over 30% in size)
# Chain of Progesterone receptor (Homo sapiens) (P06401 whole entry, looked up): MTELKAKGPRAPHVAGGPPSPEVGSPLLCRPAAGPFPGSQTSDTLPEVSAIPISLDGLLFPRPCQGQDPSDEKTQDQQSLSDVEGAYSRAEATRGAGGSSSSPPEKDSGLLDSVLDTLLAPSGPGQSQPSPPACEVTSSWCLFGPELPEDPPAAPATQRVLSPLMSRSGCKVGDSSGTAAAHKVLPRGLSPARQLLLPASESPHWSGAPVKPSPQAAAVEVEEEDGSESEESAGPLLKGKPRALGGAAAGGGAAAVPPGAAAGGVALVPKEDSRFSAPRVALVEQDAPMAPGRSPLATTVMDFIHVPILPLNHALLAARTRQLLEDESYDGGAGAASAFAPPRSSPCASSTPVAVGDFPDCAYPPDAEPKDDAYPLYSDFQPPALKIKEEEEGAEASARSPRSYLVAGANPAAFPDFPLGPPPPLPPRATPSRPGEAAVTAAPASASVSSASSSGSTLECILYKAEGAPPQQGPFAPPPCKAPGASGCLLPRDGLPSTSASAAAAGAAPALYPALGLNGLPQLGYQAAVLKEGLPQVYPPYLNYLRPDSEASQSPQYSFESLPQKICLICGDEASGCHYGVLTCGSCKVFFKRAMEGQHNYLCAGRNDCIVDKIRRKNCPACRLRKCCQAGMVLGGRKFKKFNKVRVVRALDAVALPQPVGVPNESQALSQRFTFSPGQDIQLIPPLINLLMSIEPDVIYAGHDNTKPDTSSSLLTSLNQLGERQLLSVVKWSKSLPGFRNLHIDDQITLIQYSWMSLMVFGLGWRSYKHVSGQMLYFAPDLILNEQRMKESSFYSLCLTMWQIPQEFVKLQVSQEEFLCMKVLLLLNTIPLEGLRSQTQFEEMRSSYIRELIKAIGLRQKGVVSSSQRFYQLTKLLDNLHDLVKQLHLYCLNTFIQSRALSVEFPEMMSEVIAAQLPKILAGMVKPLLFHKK
# Method in brief: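 Reporter assay, GripTite PR-UAS-bla HEK 293T cells: 16 hr exposure to DMSO-dissolved compounds at 37C, 5% CO2, in steroid-depleted (2% charcoal-stripped FBS) medium; beta-lactamase measured by FRET fluorescence.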
# [4] = target: Progesterone receptor (Homo sapiens) (UniProt P06401); experiment: qHTS assay to identify small molecule antagonists of the progesterone receptor (PR) signaling pathway (AID 1346795; active means well fitted inhibition curve with a large enough effect in the signal ratio in the repeat runs, not every such curve was filed as active; the % refers to the signal ratio)
# Method in brief: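 Stimulus R5020 at 1 nM final; cells HEK293T PR-UAS-bla; medium with 2% charcoal-stripped FBS; compound exposure 16 hr at 37C, 5% CO2; detection by FRET beta-lactamase substrate, 2 hr, room temperature.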
# [5] = qHTS assay to identify small molecule antagonists of the progesterone receptor (PR) signaling pathway - cell viability counter screen (AID 1346798); further: nearly all actives have a fitted effect of over 50% in size; further: potency means the concentration at half of the fitted maximal effect; on activity change, negative = cytotoxicity: series mostly up to about 92 µM
# Method in brief: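 In the same plates used for the beta-lactamase readout, cell viability of compound- and R5020-treated PR-UAS-bla HEK293T cells (16 hr, 37C) was assessed by CellTiter-Glo luminescence.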
# [6] = qHTS assay to identify small molecule agonists of the progesterone receptor (PR) signaling pathway - cell viability counter screen (AID 1346799; calls by dose curve; further: nearly all actives have a fitted effect of over 45% in size)
# Method in brief: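 Multiplexed viability read: CellTiter-Glo luminescence, 30 min RT, following LiveBLAzer FRET measurement on PR-UAS-bla HEK293T cells exposed to compounds 16 hr.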
# [7] = qHTS assay to identify small molecule antagonists of the TGF-beta/Smad signaling pathway - cell viability counter screen (AID 1346824); further: nearly all actives have a fitted effect of over 50% in size
# Method in brief: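 Cytotoxicity counter-screen run in the same wells as the beta-lactamase Smad reporter read: CellTiter-Glo luminescence after 30 min at room temperature. HEK 293T SBE-bla cells had 5 hr compound exposure at 37 C with TGF-beta1 (0.25 ng/mL stock).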
# [8] = qHTS assay to identify small molecule agonists of the TGF-beta/Smad signaling pathway - cell viability counter screen (AID 1346829); further: top concentration of the series differs between compounds; nearly all actives have a fitted effect of over 45% in size
# Method in brief: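 Compound-treated SBE-bla HEK 293T cells (5 hr, 37 C) were assessed for viability with CellTiter-Glo in parallel with the reporter read.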
# [9] = qHTS assay to identify small molecule agonists of the TGF-beta/Smad signaling pathway (AID 1346859; active means well fitted activation curve with a large enough effect in the signal ratio in the repeat runs, not every such curve was filed as active; the % refers to the signal ratio; further: series mostly up to about 77 µM)
# Method in brief: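 Screening used HEK 293T SBE-bla cells at 4,000/well. Test agents: 5 hr, 37 C. Detection: FRET substrate, 2 hr RT, then excitation 405 nm with emissions at 460 and 530 nm.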
# [10] = target: Thyrotropin-releasing hormone receptor (Homo sapiens) (UniProt P34981); experiment: qHTS assay to identify small molecule antagonists of the thyrotropin-releasing hormone receptor (TRHR) signaling pathway (AID 1346877; active means well fitted inhibition curve with a large enough effect in the repeat runs, not every such curve was filed as active; further: series mostly up to about 51 µM)
# Chain of Thyrotropin-releasing hormone receptor (Homo sapiens) (P34981 whole entry, looked up): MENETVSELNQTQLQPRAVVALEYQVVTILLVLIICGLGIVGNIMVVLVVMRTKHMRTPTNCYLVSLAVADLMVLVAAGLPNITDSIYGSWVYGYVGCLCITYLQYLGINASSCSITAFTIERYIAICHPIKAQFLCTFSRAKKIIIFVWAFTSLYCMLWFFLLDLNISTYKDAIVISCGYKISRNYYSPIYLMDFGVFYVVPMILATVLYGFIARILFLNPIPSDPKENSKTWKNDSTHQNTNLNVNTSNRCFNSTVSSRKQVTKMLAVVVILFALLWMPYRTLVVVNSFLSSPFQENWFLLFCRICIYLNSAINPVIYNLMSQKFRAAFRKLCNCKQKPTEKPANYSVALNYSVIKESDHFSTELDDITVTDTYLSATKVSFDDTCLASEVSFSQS
# Method in brief: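 Calcium signal in dye-loaded TRHR/HEK293 cells; compounds added 5 min before TRH (1 nM final); fluorescence monitored 3 min at 1 s steps.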
smiles,measurement,setting,value
CCCCOCCOCCOCCCC,Potency,[1],inactive
same,Potency,[2],inactive
same,Potency,[3],inactive
same,Potency,[4],inactive
same,Potency,[5],inactive
same,Potency,[6],inactive
same,Potency,[7],inactive
same,outcome,[8],inactive
same,outcome,[9],inactive
same,outcome,[10],inactive
NC(=O)c1ccc(N)cc1,Potency,[1],inactive
same,Potency,[2],inactive
same,Potency,[3],inactive
same,Potency,[4],inactive
same,Potency,[5],inactive
same,Potency,[6],inactive
same,Potency,[7],inactive
same,outcome,[8],inactive
same,outcome,[9],inactive
CO/N=C(/C(=O)N[C@@H]1C(=O)N2C(C(=O)OCOC(=O)C(C)(C)C)=C(C)CS[C@H]12)c1csc(N)n1,Potency,[1],inactive
same,Potency,[2],inactive
same,Potency,[3],inactive
same,Potency,[4],inactive
same,Potency,[5],inactive
same,Potency,[6],inactive
same,Potency,[7],inactive
same,outcome,[8],inactive
same,outcome,[9],inactive
N[C@H](C(=O)O)c1ccc(O)cc1,"activity change, negative = inhibition",[1],-2.34% [at 19 µM]
same,"activity change, negative = cytotoxicity",[2],3.8% [at 19 µM]
same,activation,[3],-0.625% [at 19 µM]
same,Potency,[4],inactive
same,Potency,[5],inactive
same,"activity change, negative = cytotoxicity",[6],-6.4% [at 19 µM]
same,"viability change, negative = cytotoxic",[7],1.75% [at 15.8 µM]
same,"activity change, negative = cytotoxicity",[8],-0.107% [at 15.8 µM]
same,activation,[9],-1.41% [at 15.8 µM]
same,"activity, negative = inhibition",[10],3.01% [at 10.5 µM]
CC(C)(CC(=O)O)C(=O)O,Potency,[1],inactive
same,Potency,[2],inactive
same,Potency,[3],inactive
same,Potency,[4],inactive
same,Potency,[5],inactive
same,Potency,[6],inactive
same,Potency,[7],inactive
same,outcome,[8],inactive
same,outcome,[9],inactive
NS(=O)(=O)c1cc(C(=O)NN2C[C@H]3[C@H]4CCC(C4)[C@H]3C2)ccc1Cl,Potency,[1],inactive
same,Potency,[2],inactive
same,Potency,[3],inactive
same,Potency,[4],inactive
same,Potency,[5],inactive
same,Potency,[6],inactive
same,Potency,[7],inactive
same,outcome,[8],inactive
same,outcome,[9],inactive
same,outcome,[10],inactive
CCC=O,Potency,[1],inactive
same,Potency,[2],inactive
same,Potency,[3],inactive
same,Potency,[4],inactive
same,Potency,[5],inactive
same,Potency,[6],inactive
same,Potency,[7],inactive
same,outcome,[8],inactive
same,outcome,[9],inactive
CCSC(=O)N(CC(C)C)CC(C)C,Potency,[1],inactive
same,Potency,[2],inactive
same,Potency,[3],inactive
same,Potency,[4],inactive
same,Potency,[5],inactive
same,Potency,[6],inactive
same,Potency,[7],inactive
same,outcome,[8],inactive
same,outcome,[9],inactive
CC/C=C\CCOC(C)=O,Potency,[1],inactive
same,Potency,[2],inactive
same,Potency,[3],inactive
same,Potency,[4],inactive
same,Potency,[5],inactive
same,Potency,[6],inactive
same,Potency,[7],inactive
same,outcome,[8],inactive
same,outcome,[9],inactive
O=C1NC(=O)[C@@]2(CCOc3ccc(F)cc32)N1,Potency,[1],inactive
same,Potency,[2],inactive
same,Potency,[3],inactive
same,Potency,[4],inactive
same,Potency,[5],inactive
same,Potency,[6],inactive
same,Potency,[7],inactive
same,outcome,[8],inactive
same,outcome,[9],inactive
c1cnc(N2CCN(Cc3ccc4c(c3)OCO4)CC2)nc1,Potency,[1],inactive
same,Potency,[2],inactive
same,Potency,[3],inactive
same,Potency,[4],inactive
same,Potency,[5],inactive
same,Potency,[6],inactive
same,Potency,[7],inactive
same,outcome,[8],inactive
same,outcome,[9],inactive
same,outcome,[10],inactive
CCOC(=O)CC(C)=O,Potency,[1],inactive
same,Potency,[2],inactive
same,Potency,[3],inactive
same,Potency,[4],inactive
same,Potency,[5],inactive
same,Potency,[6],inactive
same,Potency,[7],inactive
same,outcome,[8],inactive
same,outcome,[9],inactive
CC(C)OC(=O)c1ccccc1,Potency,[1],inactive
same,Potency,[2],inactive
same,Potency,[3],inactive
same,Potency,[4],inactive
same,Potency,[5],inactive
same,Potency,[6],inactive
same,Potency,[7],inactive
same,outcome,[8],inactive
same,outcome,[9],inactive
FC1(F)C(F)(F)C(F)(F)C2(F)C(F)(F)C(F)(F)C(F)(F)C(F)(F)C2(F)C1(F)F (stereo not drawn),Potency,[1],inactive
same,Potency,[2],inactive
same,Potency,[3],inactive
same,Potency,[4],inactive
same,Potency,[5],inactive
same,Potency,[6],inactive
same,Potency,[7],inactive
same,outcome,[8],inactive
same,outcome,[9],inactive
CC/C=C\CC/C=C/C(OCC)OCC,Potency,[1],inactive
same,Potency,[2],inactive
same,Potency,[3],inactive
same,Potency,[4],inactive
same,Potency,[5],inactive
same,Potency,[6],inactive
same,Potency,[7],inactive
same,outcome,[8],inactive
same,outcome,[9],inactive
CCCCCCCCS(=O)(=O)Cl,Potency,[1],inactive
same,Potency,[2],inactive
same,Potency,[3],inactive
same,Potency,[4],inactive
same,Potency,[5],inactive
same,Potency,[6],inactive
same,Potency,[7],inactive
same,outcome,[8],inactive
same,outcome,[9],inactive
same,outcome,[10],inactive
Nc1ccccc1S(=O)(=O)O,Potency,[1],inactive
same,Potency,[2],inactive
same,Potency,[3],inactive
same,Potency,[4],inactive
same,Potency,[5],inactive
same,Potency,[6],inactive
same,Potency,[7],inactive
same,outcome,[8],inactive
same,outcome,[9],inactive
COCCc1ccc(OCC(O)CNC(C)C)cc1 (stereo not drawn),Potency,[1],inactive
same,Potency,[2],inactive
same,Potency,[3],inactive
same,Potency,[4],inactive
same,Potency,[5],inactive
same,Potency,[6],inactive
same,Potency,[7],inactive
same,outcome,[8],inactive
same,outcome,[9],inactive
CCn1nc(C(=O)O)c(=O)c2cc3c(cc21)OCO3,Potency,[1],inactive
same,Potency,[2],inactive
same,Potency,[3],inactive
same,Potency,[4],inactive
same,Potency,[5],inactive
same,Potency,[6],inactive
same,Potency,[7],inactive
same,outcome,[8],inactive
same,outcome,[9],inactive
CC(C)(C)NCCNC(C)(C)C,Potency,[1],inactive
same,Potency,[2],inactive
same,Potency,[3],inactive
same,Potency,[4],inactive
same,Potency,[5],864 nM (active)
same,Potency,[6],inactive
same,Potency,[7],inactive
same,outcome,[8],inactive
same,outcome,[9],inactive
CCn1ccnc1CC1COc2ccccc2O1 (stereo not drawn),Potency,[1],inactive
same,Potency,[2],inactive
same,Potency,[3],inactive
same,Potency,[4],inactive
same,Potency,[5],inactive
same,Potency,[6],inactive
same,Potency,[7],inactive
same,outcome,[8],inactive
same,outcome,[9],inactive
same,outcome,[10],inactive
CCC(C)S (stereo not drawn),"activity change, negative = inhibition",[1],-0.487% [at 3.27 µM]
same,"activity change, negative = cytotoxicity",[2],1.97% [at 3.27 µM]
same,activation,[3],-0.0244% [at 3.27 µM]
same,"activity change, negative = inhibition",[4],8.27% [at 3.27 µM]
same,"activity change, negative = cytotoxicity",[5],-5.62% [at 3.27 µM]
same,"activity change, negative = cytotoxicity",[6],1.88% [at 3.27 µM]
same,"viability change, negative = cytotoxic",[7],-5.42% [at 2.72 µM]
same,"activity change, negative = cytotoxicity",[8],8.43% [at 2.72 µM]
same,activation,[9],-0.527% [at 2.72 µM]
same,"activity, negative = inhibition",[10],-1.08% [at 1.81 µM]
CCCN(CCC)CCc1cccc2c1CC(=O)N2,Potency,[1],inactive
same,Potency,[2],inactive
same,Potency,[3],inactive
same,Potency,[4],inactive
same,Potency,[5],inactive
same,Potency,[6],inactive
same,Potency,[7],inactive
same,outcome,[8],inactive
same,outcome,[9],inactive
same,outcome,[10],inactive
NC(=O)c1cn(Cc2c(F)cccc2F)nn1,Potency,[1],inactive
same,Potency,[2],inactive
same,Potency,[3],inactive
same,Potency,[4],inactive
same,Potency,[5],inactive
same,Potency,[6],inactive
same,Potency,[7],inactive
same,outcome,[8],inactive
same,outcome,[9],inactive
C1OCOCO1,Potency,[1],inactive
same,Potency,[2],inactive
same,Potency,[3],inactive
same,Potency,[4],inactive
same,Potency,[5],inactive
same,Potency,[6],inactive
same,Potency,[7],inactive
same,outcome,[8],inactive
same,outcome,[9],inactive
